{"source": "the supplement of paper PMC11417369", "note": "± gives the standard deviation of the averaged measurements. Whole data set: some 25,000 sequences, median “ln(normalized median fluorescence intensity)” near 8.6, cut for the highest 2% near 10. The list comes from a sample in which the highest values are over-represented; it also holds similar and randomly drawn sequences.", "data": [{"tested_on": "PfAP2-EXP AP2 domain (GST-tagged)", "experiment": "gcPBM binding intensity (ln(normalized median fluorescence intensity)); higher = stronger DNA binding", "outline": "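GST-tagged P. falciparum DNA-binding domains produced in E. coli were incubated for 1 h on an Agilent 4 × 180k array of primer-extended double-stranded 36-bp intergenic genomic probes with negative controls. Binding intensity is the highest Masliner-normalised natural-log median intensity across replicate spots of either probe orientation, with bound protein detected by Alexa488 anti-GST antibody at 488 nm.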", "values": [{"sequence": "TATAAAATTTTTAAAAGTACATATTTTACATAATAC [XGTACX_site2193]", "gcPBM binding intensity (ln)": "8.38 ± 0.26"}, {"sequence": "TATATATATATATATACACACATATATATAAATATA [CACACA_site2035]", "gcPBM binding intensity (ln)": "10.2 ± 0.26"}, {"sequence": "AATAACCACCAACACACACACATATATATATATATA [CACACA_site3540]", "gcPBM binding intensity (ln)": "10.2 ± 0.45"}, {"sequence": "TATACTCATAAATACACACACATATATATATATATA [CACACA_site5822]", "gcPBM binding intensity (ln)": "10.2 ± 0.28"}, {"sequence": "TACGTGAAATTATATACACACATAAATATGTCTGTA [CACACA_site3122]", "gcPBM binding intensity (ln)": "8.16 ± 0.36"}, {"sequence": "AGGCACGTGTTATATACACACATAATCAAATAAACT [CACACA_site7852]", "gcPBM binding intensity (ln)": "8.76 ± 0.56"}, {"sequence": "ACTAATTACTATAAAACACACATATATTTATTTATA [CACACA_site7263]", "gcPBM binding intensity (ln)": "8.51 ± 0.34"}, {"sequence": "ATATTTTATATAATAGTGCAAATAATATTAAATAAT", "gcPBM binding intensity (ln)": "8.66 ± 0.21"}, {"sequence": "CATGATATATAAATATGTACATATATATATATATAT [XGTACX_site1760]", "gcPBM binding intensity (ln)": "10.2 ± 0.23"}, {"sequence": "AAAAAAATAAATAAATGTACACATATATATATATAT [XGTACX_site4350]", "gcPBM binding intensity (ln)": "10.2 ± 0.47"}, {"sequence": "CAAACAATTAAACAAACACACATATACAAGTATATA [CACACA_site8639]", "gcPBM binding intensity (ln)": "8.38 ± 0.36"}, {"sequence": "GTGTAAAAATTAAAGTGTACACATATATATATATAT [XGTACX_site2251]", "gcPBM binding intensity (ln)": "10.2 ± 0.31"}, {"sequence": "TTTTAAATAAATCATGCATGCACATATAATTATATT [TGCATGCA_site151]", "gcPBM binding intensity (ln)": "9.94 ± 0.33"}, {"sequence": "TACATTTAAAAAAAAACACACATATTTATATTTATA [CACACA_site7236]", "gcPBM binding intensity (ln)": "8.01 ± 0.49"}, {"sequence": "ATATAAACACTGAATGCATGCACATATATATATATA [TGCATGCA_site940]", "gcPBM binding intensity (ln)": "10.45 ± 0.049"}, {"sequence": "TATATATATATATATACACACATATATATATTTTTC [CACACA_site3983]", "gcPBM binding intensity (ln)": "10.2 ± 0.26"}, {"sequence": "ATATTATGAAGGGATATTTTCAAAAATATTAGGAGA [CACACA_negctrl_site942]", "gcPBM binding intensity (ln)": "8.64 ± 0.41"}, {"sequence": "AAAAAAAAAAAAGAAACACACACATATATATATATA [CACACA_site8525]", "gcPBM binding intensity (ln)": "10.1 ± 0.31"}, {"sequence": "TACATAAATTTTAATACATGCAAATAAAATATATAA [TGCATGCA_site131]", "gcPBM binding intensity (ln)": "8.88 ± 0.4"}, {"sequence": "AATATATAAACACGTACACACACATATATGTATATA [CACACA_site9168]", "gcPBM binding intensity (ln)": "8.73 ± 0.43"}, {"sequence": "AAAAAAATTAAACACACACACACATATATATATATA [CACACA_site4718]", "gcPBM binding intensity (ln)": "10.1 ± 0.25"}, {"sequence": "AAAAAAAATATATTACAAAACTTAGGATCCTAATAT [CACACA_negctrl_site470]", "gcPBM binding intensity (ln)": "8.48 ± 0.39"}, {"sequence": "AAATATAAAAAAAATATATAATTTTTACATCGAATT [CACACA_negctrl_site544]", "gcPBM binding intensity (ln)": "8.24 ± 0.38"}, {"sequence": "GAATAAAAAATATATGTGCACATATAAACTTAAAAT [GTGCAC_site9554]", "gcPBM binding intensity (ln)": "8.9 ± 0.3"}, {"sequence": "TACCTATACAGACACACACACACACGCCCACAAAAA [CACACA_site6375]", "gcPBM binding intensity (ln)": "8.77 ± 0.35"}, {"sequence": "TTACAAATATTATAATGTACCCATTTTTTTTGCCTT [XGTACX_site6612]", "gcPBM binding intensity (ln)": "8.47 ± 0.39"}, {"sequence": "TATATACATTTATGTACACACACATATATGTATATT [CACACA_site8971]", "gcPBM binding intensity (ln)": "8.59 ± 0.34"}, {"sequence": "ATAATATCATAATATTGTACATATTTTATTTTAAAT [XGTACX_site1115]", "gcPBM binding intensity (ln)": "8.36 ± 0.29"}, {"sequence": "CATACACATATATATTGTACACATATATGTATGTAT [XGTACX_site4030]", "gcPBM binding intensity (ln)": "8.45 ± 0.28"}, {"sequence": "TGTGCACGTTCTGTGACACACATTTAAATGTGCTTA [CACACA_site176]", "gcPBM binding intensity (ln)": "8.62 ± 0.35"}, {"sequence": "CATCCAAAAATATTATGTACTAAATTTGGATGTATT [XGTACX_site3954]", "gcPBM binding intensity (ln)": "8.48 ± 0.47"}, {"sequence": "TTACTACTATATTATACACACATATATATATATATA [CACACA_site2621]", "gcPBM binding intensity (ln)": "10.3 ± 0.23"}, {"sequence": "ACATATTTTATTTTTTGTACACATATATTATTTTTT [XGTACX_site6528]", "gcPBM binding intensity (ln)": "8.99 ± 0.42"}, {"sequence": "ATTATTAAAAAGATGTAAATAAATGAATATATGCTT [CACACA_negctrl_site539]", "gcPBM binding intensity (ln)": "8.47 ± 0.39"}, {"sequence": "TCTTATTCAAACGTAAAACGAAGAAGAAAAAAAAAA [CACACA_negctrl_site149]", "gcPBM binding intensity (ln)": "8.49 ± 0.41"}, {"sequence": "TCTTTTAAACAGTACACACACACATCTATATTTATA [CACACA_site6559]", "gcPBM binding intensity (ln)": "8.755 ± 0.078"}, {"sequence": "CATAGATACATACACGCACACACATATATATATATA [CACACA_site13]", "gcPBM binding intensity (ln)": "9.97 ± 0.36"}, {"sequence": "TTAATACTTTTTTCTGTACACACTTGATTTACTATA [CACACA_site2799]", "gcPBM binding intensity (ln)": "8.95 ± 0.44"}, {"sequence": "TTTAATAATATTTAGGTGCTATATATTATATGTATA", "gcPBM binding intensity (ln)": "8.32 ± 0.21"}, {"sequence": "AAAAAAAAAAAAAAAACACACATGTATACTAGAATA [CACACA_site7108]", "gcPBM binding intensity (ln)": "8.67 ± 0.31"}, {"sequence": "AAATGCGCCATGTGTACACATATATATATATATATA [CACACA_site4649]", "gcPBM binding intensity (ln)": "10.3 ± 0.33"}, {"sequence": "AACTTATTAAGCCCTCCACATTTCTCTACTACAACT [CACACA_negctrl_site1552]", "gcPBM binding intensity (ln)": "8.61 ± 0.43"}, {"sequence": "ACGGAAAAAGAAAAGGTGCATATGGACACAATATAT", "gcPBM binding intensity (ln)": "9.35 ± 0.17"}, {"sequence": "AATAATTTTTTAAACACACACACATATATATATATA [CACACA_site95]", "gcPBM binding intensity (ln)": "10.1 ± 0.3"}, {"sequence": "ATATAAAAAGTGTATCGTACATTTACTTATTTTATA [XGTACX_site6249]", "gcPBM binding intensity (ln)": "8.46 ± 0.3"}, {"sequence": "AAGAACAAACAAAATAGTACAATATATATATATATA [XGTACX_site4258]", "gcPBM binding intensity (ln)": "10 ± 0.28"}, {"sequence": "ATAATGTTTTATAATACACACATTATATATATAAAT [CACACA_site6101]", "gcPBM binding intensity (ln)": "8.4 ± 0.37"}, {"sequence": "AATGTACAAATACGTACACACATATATATATATATA [CACACA_site1542]", "gcPBM binding intensity (ln)": "10.1 ± 0.42"}, {"sequence": "AAGTATTTTTTTACATGTACATATATATATATATAT [XGTACX_site5065]", "gcPBM binding intensity (ln)": "10.2 ± 0.26"}, {"sequence": "AATGAACAGACGAGCACACACACACCCATATATATA [CACACA_site1018]", "gcPBM binding intensity (ln)": "8.85 ± 0.35"}, {"sequence": "AAAAAAAAAATACATACACACACACCCACCCATATA [CACACA_site9187]", "gcPBM binding intensity (ln)": "9.14 ± 0.54"}, {"sequence": "TTTAAGCGTTCACTGCTGCACTTTTATGTTGTGACC", "gcPBM binding intensity (ln)": "8.71 ± 0.51"}, {"sequence": "AGTTCAGAATTGAATAGTACATAAATATAACAAAAT [XGTACX_site650]", "gcPBM binding intensity (ln)": "8.88 ± 0.36"}, {"sequence": "AAAAAAAAAAAAGAAAAATATATATATAAATAAATA [GTGCAC_negctrl_site569]", "gcPBM binding intensity (ln)": "8.29 ± 0.67"}, {"sequence": "ATTATATAATAATGCATGCACCTTATTTTCATTTCA [GTGCAC_site9922]", "gcPBM binding intensity (ln)": "9.99 ± 0.19"}, {"sequence": "ATGCAATAATAATATTGTACGCATATATTTTTTACT [XGTACX_site3384]", "gcPBM binding intensity (ln)": "8.41 ± 0.3"}, {"sequence": "GCTTCTTAGTATACTTTATAAAATATATATTAAATA [XGTACX_negctrl_site57]", "gcPBM binding intensity (ln)": "8.75 ± 0.47"}, {"sequence": "TATATATATATATATAGTACACATATCACATAAATG [XGTACX_site6379]", "gcPBM binding intensity (ln)": "10.2 ± 0.23"}, {"sequence": "TTCAAAATATATATTTGTACATATAGGATCTTTTTC [XGTACX_site4500]", "gcPBM binding intensity (ln)": "8.41 ± 0.45"}, {"sequence": "AAAAAAAAAAAAAATACACACATATAAATATAAATA [CACACA_site6189]", "gcPBM binding intensity (ln)": "8.3 ± 0.49"}, {"sequence": "AAAAAAATATAAATACGTACATATATATATATATAT [XGTACX_site432]", "gcPBM binding intensity (ln)": "10.2 ± 0.46"}]}]}
